The text below walks through data of PubChem BioAssay (NCATS).

Each structure is given as a SMILES string. Unmarked numbers belong to inactive results. Records with an inconclusive call do not appear. Activity calls are given as the source filed them. Calls follow the shape of the dose curve; as a rule, active = well fitted curve in the direction sought with a large enough effect; inconclusive = small, poorly fitted or top-dose-only effect, or another doubt; inactive = no such curve, though single readings can be large; an effect the other way counts as inactive or inconclusive. Peptide text beside a SMILES is read from it.

Experiment [1] concerns Nanoluciferase (engineered Oplophorus gracilirostris luciferase). Briefly: Primary Nanoluciferase (NLuc) qHTS assay for identification of artifact compounds. (AID 1845222).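 Also: NLuc secreted into diluted conditioned medium of S16 cells.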 The method, boiled down:
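Using secreted nanoluciferase in S16 culture medium (0.22 um filtered, 1:55 dilution), compounds were preincubated 15 min at RT. Signal was generated with Nano-Glo reagent (1:100) over 5 min.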
A general note: qHTS replaces the single test concentration by a dilution series.

Experiment [2] is described as follows: Quantitative High-Throughput drug screen in 47 multiple myeloma cell lines against the NCATS MIPE library collection: FR4_PLB cell viability assay (AID 1918924; also: nearly all actives have a fitted effect of over 35% in size; also: potency is read from the fitted curve at half-maximal effect). The gist of the method: (§1)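 qHTS of the MIPE 4.0 collection: 500 myeloma cells/well, 48 h drug exposure at 37C in 5% CO2, then CellTiter-Glo for 5 min at room temperature before luminescence reading.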

Experiment [3] can be described thus: Quantitative High-Throughput drug screen in 47 multiple myeloma cell lines against the NCATS MIPE library collection: Delta47_JCRB cell viability assay (AID 1918925; also: nearly all actives have a fitted effect of over 45% in size; also: potency is read from the fitted curve at half-maximal effect). The gist of the method: (§2)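 Luminescent ATP measurement with CellTiter-Glo gives viability, scaled between DMSO-only wells (100%) and media-only wells (0%). Cells, 500 per well, faced library compounds for 48 hours at 37C.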

The nature of experiment [4]: Quantitative High-Throughput drug screen in 47 multiple myeloma cell lines against the NCATS MIPE library collection: EJM_DSMZ cell viability assay (AID 1918926; also: nearly all actives have a fitted effect of over 30% in size). The method, boiled down:
as §2

Experiment [5] can be described thus: Quantitative High-Throughput drug screen in 47 multiple myeloma cell lines against the NCATS MIPE library collection: AMO1_DSMZ cell viability assay (AID 1918927; also: nearly all actives have a fitted effect of over 30% in size). The method, boiled down: as §2
Experiment [6] is described as follows: Quantitative High-Throughput drug screen in 47 multiple myeloma cell lines against the NCATS MIPE library collection: ARD_JJKsccE7 cell viability assay (AID 1918929). The method, boiled down: as §2
Experiment [7] can be described thus: Quantitative High-Throughput drug screen in 47 multiple myeloma cell lines against the NCATS MIPE library collection: Karpas620_DSMZ cell viability assay (AID 1918959). Also: nearly all actives have a fitted effect of over 30% in size. The gist of the method:
as §1

The nature of experiment [8]: Quantitative High-Throughput drug screen in 47 multiple myeloma cell lines against the NCATS MIPE library collection: KMM1_JCRB cell viability assay (AID 1918960). Also: nearly all actives have a fitted effect of over 30% in size. The method, boiled down: (§3)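 Each line was plated at 500 cells/well and treated 48 h with library drugs. Viability came from CellTiter-Glo luminescence relative to DMSO and cell-free medium controls.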
Experiment [9] in a line: Quantitative High-Throughput drug screen in 47 multiple myeloma cell lines against the NCATS MIPE library collection: KHM11_PLB cell viability assay (AID 1918962). Also: nearly all actives have a fitted effect of over 35% in size. The method, boiled down: as §1
Experiment [10] in a line: Quantitative High-Throughput drug screen in 47 multiple myeloma cell lines against the NCATS MIPE library collection: JIM3_ECACC cell viability assay (AID 1918963; also: nearly all actives have a fitted effect of over 35% in size). The method, boiled down:
as §1

Experiment [11] can be described thus: Quantitative High-Throughput drug screen in 47 multiple myeloma cell lines against the NCATS MIPE library collection: H1112_PLB cell viability assay (AID 1918967; also: nearly all actives have a fitted effect of over 30% in size; also: potency is read from the fitted curve at half-maximal effect). The gist of the method: as §2
Experiment [12] is described as follows: Quantitative High-Throughput drug screen in 47 multiple myeloma cell lines against the NCATS MIPE library collection: Karpas25_ECACC cell viability assay (AID 1918968; also: nearly all actives have a fitted effect of over 35% in size; also: potency is read from the fitted curve at half-maximal effect). The method, boiled down: as §2
Experiment [13] can be described thus: Quantitative High-Throughput drug screen in 47 multiple myeloma cell lines against the NCATS MIPE library collection: KMS27_JCRB cell viability assay (AID 1918970). Also: nearly all actives have a fitted effect of over 30% in size. The method, boiled down: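 Myeloma cells (500 per well) were exposed to MIPE 4.0 compounds for 48 h at 37 °C, 5% CO2; viability was read as ATP luminescence with CellTiter-Glo, normalized to DMSO-only (100%) and media-only (0%) wells.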

Experiment [14] can be described thus: Primary redox qHTS assay for identification of artifact compounds. (AID 1845223). The method, boiled down: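 Redox-cycling detection via DTT (250 uM final) oxidation coupled to Amplex Red (25 uM)/HRP (250 mU/mL) in HBSS. 15 min preincubation plus 30 min after DTT, room temperature. Ex/Em 525/598 nm; 4-parameter Hill fit against DMSO and 10 uM DA3003.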
A short description of experiment [15]: Quantitative High-Throughput drug screen in 47 multiple myeloma cell lines against the NCATS MIPE library collection: ARP1_JJKsccF8 cell viability assay (AID 1918928; also: nearly all actives have a fitted effect of over 40% in size; also: potency is read from the fitted curve at half-maximal effect). The gist of the method: as §3
Experiment [16] in a line: Quantitative High-Throughput drug screen in 47 multiple myeloma cell lines against the NCATS MIPE library collection: Karpas417_ECACC cell viability assay (AID 1918961). The note with it: Karpas417 myeloma viability, CellTiter-Glo ATP luminescence, 48 h; viability (% of DMSO): at 45.8 µM (top of the series). The gist of the method:
as §2

The nature of experiment [17]: Quantitative High-Throughput drug screen in 47 multiple myeloma cell lines against the NCATS MIPE library collection: JIM1_ECACC cell viability assay (AID 1918964). The gist of the method: as §2
The nature of experiment [18]: Quantitative High-Throughput drug screen in 47 multiple myeloma cell lines against the NCATS MIPE library collection: INA6_PLB cell viability assay (AID 1918965; also: nearly all actives have a fitted effect of over 55% in size; also: potency is read from the fitted curve at half-maximal effect). The method, boiled down:
as §2

A short description of experiment [19]: Quantitative High-Throughput drug screen in 47 multiple myeloma cell lines against the NCATS MIPE library collection: KMS12BM_JCRB cell viability assay (AID 1918971). Also: nearly all actives have a fitted effect of over 35% in size. Also: potency is read from the fitted curve at half-maximal effect. The method, boiled down:
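Steps: seed 500 cells per well; pin-transfer MIPE 4.0 library; incubate 48 h at 37C, 5% CO2, humidified; add CellTiter-Glo, 5 min room temperature; read luminescence.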

A short description of experiment [20]: Quantitative High-Throughput drug screen in 47 multiple myeloma cell lines against the NCATS MIPE library collection: JJN3_DSMZ cell viability assay (AID 1918966; also: potency is read from the fitted curve at half-maximal effect; nearly all actives have a fitted effect of over 50% in size). The method, boiled down: as §2

For `CCC(C)(Oc1ccc(C2(c3ccc(OC(C)(CC)C(=O)O)cc3)CCCCC2)cc1)C(=O)O` (stereo not given), the call in [1] was inactive. Moreover, the Potency result in [2], in experiment [3], in experiment [4], in experiment [5], in experiment [6] and in [7] was “inactive” each time. Further, the Potency entry in experiment [8], in experiment [9], in [10], in experiment [11] and in experiment [13] was “inactive” each time. The Potency in experiment [12] is 13.2 µM (active).

In the case of `c1cnc2cc3c(cc2n1)C1CNCC3C1`, the outcome in experiment [1] and in experiment [14] was inactive. Further, the Potency entry in experiment [2], in [4], in [5], in experiment [15], in experiment [6] and in experiment [7] was “inactive” throughout. Besides, the Potency result in experiment [8], in experiment [16], in experiment [9], in [10], in experiment [17] and in experiment [18] was “inactive” in each case. Moreover, the Potency entry in experiment [12] and in [19] was “inactive” each time.

Turning to `Cc1ccc(NC(=O)c2ccc(CN3CCN(C)CC3)cc2)cc1Nc1nccc(-c2cccnc2)n1`, the call in experiment [1] and in experiment [14] was inactive. The figures for the Potency in [3], in experiment [18] and in experiment [12] were 20.9 µM (active), 16.6 µM (active) and 23.5 µM (active), respectively. Moreover, the Potency entry in experiment [11] was “inactive”.

Take `COC(=O)[C@H](Cc1ccccc1)NC(=O)[C@@H](N)CC(=O)O` (H-Asp-Phe-OMe): the Potency entry in experiment [2], in experiment [3], in [4], in experiment [5], in experiment [15] and in experiment [6] was “inactive” throughout. Also, the Potency entry in experiment [7], in experiment [8], in experiment [9], in experiment [10], in [17] and in experiment [18] was “inactive” in each case. Besides, the Potency entry in experiment [11], in [12], in experiment [13] and in experiment [19] was “inactive” throughout.

Turning to `CN(c1nccc(=O)[nH]1)C1CCN(c2nc3ccccc3n2Cc2ccc(F)cc2)CC1`, the outcome in experiment [1] was inactive. For the same molecule, the Potency entry in experiment [2], in [5], in experiment [15], in experiment [6], in experiment [7] and in experiment [8] was “inactive” throughout. The Potency was 4.69 µM (active) in experiment [3], 23.5 µM (active) in experiment [18], 23.5 µM (active) in experiment [11] and 11.8 µM (active) in [12].

As for `CC(=O)NC[C@H]1CN(c2ccc(N3CCOCC3)c(F)c2)C(=O)O1`, the call in [1] and in [14] was inactive. The Potency entry in [2], in experiment [4], in experiment [5], in experiment [6], in [7] and in experiment [8] was “inactive” throughout. Moreover, the Potency entry in experiment [11] was “inactive”. For the same molecule, the Potency in experiment [15] was 18.7 µM (active).

Turning to `CC(C)c1nc(CN(C)C(=O)N[C@H](C(=O)N[C@@H](Cc2ccccc2)C[C@H](O)[C@H](Cc2ccccc2)NC(=O)OCc2cncs2)C(C)C)cs1`, in experiment [1], the result was inactive. Moreover, the Potency in [2] was 11.8 µM (active); in experiment [19], 4.69 µM (active). Further, the Potency entry in experiment [4], in experiment [7], in [8], in experiment [16] and in experiment [13] was “inactive” throughout.

`Nc1cccc2c1CN(C1CCC(=O)NC1=O)C2=O` (stereo not given): the Potency entry in experiment [2], in experiment [3], in experiment [4], in [15], in experiment [7] and in [8] was “inactive” throughout. The Potency entry in experiment [11] and in [13] was “inactive” throughout. Besides, the Potency in [20] is 1.71 µM (active); in experiment [12], 4.81 µM (active).
